Where “and” joins values, the source holds several entries; their conditions need not be identical. Identical values can stand only once. Calls of active or inactive are those of the source. How the source made its calls: active means hit-call score of the fitted dose curve at least 0.9, where 1 is the maximum; inactive means score below 0.9.
Test system: TTR (gene 7276)
Test: CCTE_GLTED_hTTR_0.125uM: CCTE's human Transthyretin (hTTR) Inhibition Assay, with 0.125uM TTR, Great Lakes Toxicology and Ecology Division (GLTED) Lab (AID 2284431);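 further: hits lower the fluorescence signal relative to DMSO baseline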
How it was run: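 Fluorescence (380 ex, 475 em) reported the ANSA probe remaining bound to 0.125uM human transthyretin. Chemicals were incubated with the protein for 2 hours; activity was scored as loss of signal against DMSO negative control.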

Compound	AC50
Nc1ccc(N)cc1	2.42 µM (active)
Oc1c(Br)cc(Br)cc1Br	0.0287 µM (active)
O=[N+]([O-])c1ccccc1O	34.8 µM (active) and 21.1 µM (active)
CCOP(=S)(OCC)O/N=C(\C#N)c1ccccc1	2.07 µM (active)
Cc1cc(Cl)ccc1OCCCC(=O)O	2.64 µM (active)
COc1nn(C(=O)NS(=O)(=O)c2ccccc2OC(F)(F)F)c(=O)n1C	9.99 µM (active)
O=C(O)COc1cc(Cl)c(Cl)cc1Cl	0.692 µM (active)
CCOCn1c(-c2ccc(Cl)cc2)c(C#N)c(Br)c1C(F)(F)F	0.0346 µM (active)
O=[N+]([O-])c1ccc(Cl)c([N+](=O)[O-])c1	4.83 µM (active)
O=C1c2ccccc2C(=O)C1C(=O)C(c1ccccc1)c1ccc(Cl)cc1 (configuration not stated)	3.48 µM (active)
CCCCCCCCCCCCOS(=O)(=O)O	2.56 µM (active) and 5.11 µM (active)
CCCCCCCCCCCCc1cccc(S(=O)(=O)O)c1	6.89 µM (active)
Oc1cc(Cl)c(Cl)cc1Cl	0.114 µM (active)
Cc1cc(Cl)ccc1O	14.9 µM (active)
O=C(NC(=O)c1c(F)cccc1F)Nc1cc(Cl)c(OC(F)(F)C(F)C(F)(F)F)cc1Cl (configuration not stated)	2.76 µM (active)
O=C(CBr)c1ccc(O)cc1	4.69 µM (active)
O=S1(=O)OC(c2cc(Br)c(O)c(Br)c2)(c2cc(Br)c(O)c(Br)c2)c2ccccc21	0.109 µM (active)

From PubChem BioAssay (EPA / NIEHS)
